L3MBTL1 inh = inhibitors of human L3MBTL1. Q9Y468. AlphaScreen L3MBTL1–H3K9me1 peptide binding. Potency, µM (titrated, usually from 57.1 µM), for inactives: top-dose activity, negative = inhibition, hits mostly inhibitors. 230,000 compounds, 0.66% hits. AID 485360; active means well fitted inhibition curve with a large enough effect; inconclusive means small, poorly fitted or top-dose-only effect; inactive means no such curve, though single readings can be large or run the other way; further: potency means the concentration at half of the fitted maximal effect; nearly all actives have a fitted effect of over 60% in size
Target sequence (Q9Y468 whole entry, looked up): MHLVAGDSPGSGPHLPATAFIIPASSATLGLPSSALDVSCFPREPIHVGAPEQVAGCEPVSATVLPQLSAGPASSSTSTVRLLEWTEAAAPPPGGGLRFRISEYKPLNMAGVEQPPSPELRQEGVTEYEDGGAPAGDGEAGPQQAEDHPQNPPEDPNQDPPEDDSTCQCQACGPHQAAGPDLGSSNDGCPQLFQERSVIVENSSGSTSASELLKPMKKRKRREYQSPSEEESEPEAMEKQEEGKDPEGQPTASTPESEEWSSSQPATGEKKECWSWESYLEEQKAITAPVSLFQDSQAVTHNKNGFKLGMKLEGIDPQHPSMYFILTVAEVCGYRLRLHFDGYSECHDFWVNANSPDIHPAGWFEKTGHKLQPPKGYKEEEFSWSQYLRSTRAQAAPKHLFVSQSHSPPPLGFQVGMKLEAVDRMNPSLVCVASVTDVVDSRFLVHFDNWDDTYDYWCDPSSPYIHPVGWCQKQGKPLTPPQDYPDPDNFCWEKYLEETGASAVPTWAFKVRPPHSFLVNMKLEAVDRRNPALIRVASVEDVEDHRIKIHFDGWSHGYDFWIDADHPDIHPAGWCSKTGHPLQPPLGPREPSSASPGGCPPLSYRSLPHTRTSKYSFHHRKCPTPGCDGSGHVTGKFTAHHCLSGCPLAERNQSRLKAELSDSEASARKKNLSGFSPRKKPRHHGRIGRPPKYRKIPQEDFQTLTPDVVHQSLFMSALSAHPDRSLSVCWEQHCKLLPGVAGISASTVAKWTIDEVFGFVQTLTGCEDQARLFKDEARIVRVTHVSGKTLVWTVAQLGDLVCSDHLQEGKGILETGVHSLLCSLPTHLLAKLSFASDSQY
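L3MBTL1 (50 nM) pre-complexed 30 min with biotinylated H3(1-15)K9me1 peptide (75 nM), then compounds added for 30 min at room temperature; AlphaScreen streptavidin donor/nickel chelate acceptor beads (10 ug/mL final) read after 30 min dark incubation.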
CtBP-E1A inh = inhibitors of CtBP/E1A interaction; AID 651724; AlphaScreen GST-E1A/His-CtBP binding, 1536-well; stronger effect = lower value; 340,000 compounds, 0.49% hits; activity change, % (test concentration not listed)
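GST-E1A and His-tagged CtBP (125 nM each as 5X stock) were preincubated with pin-transferred compound for 2 h at 37 °C in the dark, then glutathione donor and nickel acceptor beads were added for 1 h before AlphaScreen reading.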
Six1-Eya2 inh = inhibitors of human Six1/Eya2 interaction | 360,000 compounds, 0.56% hits | activity change, % (test concentration not listed) | AlphaScreen GST-Six1/His-Eya2 binding, biochemical; stronger effect = lower value
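Compounds are tested against tagged Six1 and Eya2 proteins bridged by glutathione donor and nickel acceptor beads; after a one-hour incubation at 37 °C without light, AlphaScreen emission is recorded.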
JMJD2E inh = inhibitors of human JMJD2E histone demethylase; AID 2147; B2RXH2; 230,000 compounds, 1.6% hits; JMJD2E catalytic domain, FDH-coupled NADH fluorescence (FDH is formaldehyde dehydrogenase); Potency, µM (titrated, usually from 57.1 µM), for inactives: top-dose activity change, negative = inhibition, usual class: inhibitors; active means well fitted inhibition curve with a large enough effect, not every such curve was filed as active; inconclusive means small, poorly fitted or top-dose-only effect, or another doubt; inactive means no such curve, though single readings can be large or run the other way;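 further: potency means the concentration at half of the fitted maximal effect; 0% = wells with enzyme and -100% = buffer wells without enzyme; nearly all actives have a fitted effect of over 50% in size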
An asterisk follows results filed as active; [ ] = another dose, or the depositor's remark. This excerpt belongs to a sample that is enriched for hits. Unless noted, no stated cut-off is given here; in the data, active means activity change below about -65%; inconclusive means mostly about -30% to -63%; inactive means weaker than that. Unless noted, on the % scale 0 is the no-effect control and ±100 the full control effect.

`COC(=O)c1c(NC(=O)COC(=O)c2ccccc2O)sc2c1CCCCC2` gave L3MBTL1 inh 37.2%, CtBP-E1A inh 2.7, Six1-Eya2 inh -2.1 and JMJD2E inh inconclusive.
COc1ccc(NC(=O)COC(=O)c2ccc3c(c2)OCO3)c(OC)c1 was read as L3MBTL1 inh 4.5%, CtBP-E1A inh -16.7 and Six1-Eya2 inh 23.6.
`COc1ccccc1NC(=S)NNC(=O)c1nn(C)c(C)c1Br` gave L3MBTL1 inh 17.3%, CtBP-E1A inh -4.8, Six1-Eya2 inh inconclusive and JMJD2E inh 7.94µM*.
`COC(=O)C1=C(C)N(c2cc(C)cc(C)c2)/C(=C/c2ccco2)C1=O` gave L3MBTL1 inh 12.6µM*, CtBP-E1A inh 21.8, Six1-Eya2 inh 3.8 and JMJD2E inh -26.5%.
For O=C(CSc1ccc(-c2ccccn2)nn1)N1CCCc2ccccc21 the results were L3MBTL1 inh inconclusive, CtBP-E1A inh -66.2*, Six1-Eya2 inh -80.4* and JMJD2E inh inconclusive.
`Cc1ccc2nc(N3C(=O)C(O)=C(C(=O)c4ccc(C)o4)C3c3ccco3)sc2c1` (stereo not drawn) gave L3MBTL1 inh inconclusive, CtBP-E1A inh -1.0 and Six1-Eya2 inh -3.5.
CC1(OC(=O)CCc2ccccc2)C(=O)C=C2C=C(c3ccc(C#N)cc3)N(CCN3CCOCC3)C=C2C1=O (stereo not drawn) was read as CtBP-E1A inh 2.7, Six1-Eya2 inh 1.5 and JMJD2E inh 12.6µM*.
`COc1cc(CN2CC(=O)N(c3ccc(C)c(Cl)c3)C2=S)cc(OC)c1OC` gave CtBP-E1A inh -6.7 and Six1-Eya2 inh -1.0.
Nc1nc(CN2CCCCCC2)nc(Nc2ccccc2)n1 was read as L3MBTL1 inh 28.2µM*, CtBP-E1A inh -22.2, Six1-Eya2 inh -27.8 and JMJD2E inh inconclusive.
`Cc1cc(=O)oc2c3c(cc(OCC(=O)N4CCC[C@H]4C(=O)O)c12)OC(C)(C)CC3` gave CtBP-E1A inh inconclusive and Six1-Eya2 inh -70.5*.
CCCCNC(=O)C1(C)CCN1C(=O)c1cccc2c1OCCO2 (stereo not drawn) was read as CtBP-E1A inh -24.1 and Six1-Eya2 inh 13.2.
COc1ccc(OCC(O)CN2CCN(c3ccc(Cl)cc3)CC2)cc1 (stereo not drawn) was read as Six1-Eya2 inh -8.7 and JMJD2E inh 3.2%.
For CC(C)(C)c1ccc([C@@H](O)CCCN2CCC(C(O)(c3ccccc3)c3ccccc3)CC2)cc1 the results were JMJD2E inh -0.7%[25.5 µM].
`CCCCC/C=C\C/C=C\C/C=C\CCCCC(N)=O` gave JMJD2E inh 3.7%.
Screening COc1ccc(N2CCN(CC(O)COC(C)(C)C)CC2)cc1 (stereo not drawn) returned L3MBTL1 inh 1.7%, Six1-Eya2 inh 9.9 and JMJD2E inh 25.1µM*.
`O=C1CSC(=S)N1N=Cc1ccccc1O` gave CtBP-E1A inh -1.9 and Six1-Eya2 inh -90.2*.
CC(=O)c1ccc(-n2c(CCC(=O)O)ccc2-c2cccs2)cc1 was read as L3MBTL1 inh -10.4%, CtBP-E1A inh 8.2, Six1-Eya2 inh -4.8 and JMJD2E inh inconclusive.
Screening C[C@@H](C(=O)Nc1nc(-c2ccccn2)cs1)N1C(=O)C2CCCCC2C1=O (stereo partly drawn) returned CtBP-E1A inh -89.6*, Six1-Eya2 inh -90.4* and JMJD2E inh inconclusive.
O=C(O)c1cccc(N/N=C/c2ccc(OC(F)(F)F)cc2)c1 was read as CtBP-E1A inh -1.0 and Six1-Eya2 inh -4.9.
Oc1ccc(CNc2ccccc2)c2cccnc12 was read as L3MBTL1 inh inconclusive, CtBP-E1A inh -93.6*, Six1-Eya2 inh -89.3* and JMJD2E inh 8.91µM*.
Oc1c(Cl)cc(Cl)cc1CNc1ccc(Br)cn1 was read as CtBP-E1A inh -75.1*, Six1-Eya2 inh -70.1* and JMJD2E inh -0.3%.
Screening COc1ccc(CNC(=O)CCS(=O)(=O)c2ccc3c(c2)CCN3C(C)=O)cc1 returned CtBP-E1A inh 6.7 and Six1-Eya2 inh -91.8*.
For Cc1c(N/N=C(\C#N)C(=O)c2ccc(Cl)cc2)c(=O)n(-c2ccccc2)n1C the results were L3MBTL1 inh inconclusive, CtBP-E1A inh -75.6*, Six1-Eya2 inh -82.1* and JMJD2E inh 6.3%.
For COc1ccc(CN2CC[C@H]3C=CCc4cccc(c43)C2)cc1 the results were L3MBTL1 inh -2.9%, CtBP-E1A inh -14.1 and Six1-Eya2 inh -21.8.
For CCCCc1cc2c(cn1)C(=O)C(C)(OC(C)=O)C(=O)C2 (stereo not drawn) the results were JMJD2E inh -11.3%[11.4 µM].
For Cc1cc(C)c(C(=O)Nc2ccccc2)c(CC(C)(C)C(=O)O)c1 the results were L3MBTL1 inh 13.0%, CtBP-E1A inh -11.5, Six1-Eya2 inh -0.3 and JMJD2E inh 7.4%.
For Cc1ccc(NC2=Nc3ccccc3N3C2=Nc2c(c(C)nn2-c2ccccc2)C3c2ccc(O)c(O)c2)cc1 (stereo not drawn) the results were L3MBTL1 inh 5.6%, CtBP-E1A inh 14.5, Six1-Eya2 inh 0.0 and JMJD2E inh 28.2µM*.
O=C1CNC(=O)/C(=C/c2ccco2)N1 was read as L3MBTL1 inh 35.5µM*, CtBP-E1A inh 3.2, Six1-Eya2 inh -11.2 and JMJD2E inh -20.8%.
Screening CCOc1ccc(-c2cc(C(=O)Nc3ccc(F)cc3)[nH]n2)c(C)c1 returned CtBP-E1A inh 0.5 and Six1-Eya2 inh -5.9.
For COc1cc(OC)c(OC)cc1/C=N/Nc1nc2ccccc2[nH]1 the results were L3MBTL1 inh -7.5%, Six1-Eya2 inh -0.3 and JMJD2E inh -2.1%.
`Cc1c(C)c2c(C)nn(-c3ccccc3)c2[nH]c1=O` gave L3MBTL1 inh 1.2%, CtBP-E1A inh -0.1, Six1-Eya2 inh -5.3 and JMJD2E inh 168.0%.
CN1c2ccccc2C(C)(C)[C@]12C=Cc1cc(O)ccc1O2 was read as CtBP-E1A inh 0.4, Six1-Eya2 inh -25.4 and JMJD2E inh -11.0%.
`O=C(CSc1ncn[nH]1)CSc1ncn[nH]1` gave CtBP-E1A inh 2.0, Six1-Eya2 inh 7.2 and JMJD2E inh 3.55µM*.
`COc1cccc(-c2cnc3c(NC(C)=O)cc(-c4cccc(C(=O)NCCO)c4)cn23)c1` gave CtBP-E1A inh -26.2 and Six1-Eya2 inh -20.2.
For CN1/C(=C/C(=S)NC(=O)C2(C)CC2(Cl)Cl)C(C)(C)c2ccccc21 (stereo not drawn) the results were L3MBTL1 inh -11.3%[11.4 µM], CtBP-E1A inh -71.7*, Six1-Eya2 inh -66.3* and JMJD2E inh -3.0%.
Screening Cc1ccc(-c2csc3nc4c5ccccc5c(NCCCN5CCOCC5)nn4c(=O)c23)cc1 returned L3MBTL1 inh 20.8% and JMJD2E inh inconclusive.
`CC(Oc1ccc(Br)cc1)C(=O)Nc1nc(-c2ccccn2)cs1` (stereo not drawn) gave CtBP-E1A inh inconclusive and Six1-Eya2 inh -73.1*.
Screening O=C1C=C(O)c2cccc(O)c2C1=O returned CtBP-E1A inh -8.4, Six1-Eya2 inh -8.3 and JMJD2E inh 7.94µM*.

Screens (PubChem BioAssay)
